Compound activity from PubChem BioAssay.
Only some compounds are listed: those with a hit (about 4.2% of all), similar ones and a draw of the others.
RecA intein inh = Mtb RecA intein splicing inhibitors, primary screen, biochemical, fluorescence, HTS; hit rate 0.75% among 290,000; Protein RecA (Mycobacterium tuberculosis (strain ATCC 25618 / H37Rv)), P9WHJ3; cell-free RecA intein splicing; AID 2221, 2009; inhibition, % (test concentration not listed); in the data active = inhibition above about 30%;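 note: 0% = vehicle wells and 100% = reference inhibitor control wells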
BJeLR lethal = MLPCN primary cell-based screen for lethality selective to Ras in HRASV12 cells; BJeLR (HRASV12) viability, CellTiter-Glo ATP luminescence, 48 h; inhibition, % (test concentration not listed); hit rate 0.17% among 300,000; AID 1554, 2009; in the data active = inhibition above about 50%
FBA Mtb inh = Mtb FBA enzyme inhibitors, primary screen, biochemical, fluorescence, strain H37Rv. inhibition, % at 1 µM. AID 588726, 2011. hit rate 2.3% among 360,000. purified M. tuberculosis FBA, fluorescence read-out. Fructose-bisphosphate aldolase (Mycobacterium tuberculosis (strain ATCC 25618 / H37Rv)), …;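 note: 0% = vehicle and 100% = reference inhibitor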
Target sequence (P9WQA3 whole entry, looked up): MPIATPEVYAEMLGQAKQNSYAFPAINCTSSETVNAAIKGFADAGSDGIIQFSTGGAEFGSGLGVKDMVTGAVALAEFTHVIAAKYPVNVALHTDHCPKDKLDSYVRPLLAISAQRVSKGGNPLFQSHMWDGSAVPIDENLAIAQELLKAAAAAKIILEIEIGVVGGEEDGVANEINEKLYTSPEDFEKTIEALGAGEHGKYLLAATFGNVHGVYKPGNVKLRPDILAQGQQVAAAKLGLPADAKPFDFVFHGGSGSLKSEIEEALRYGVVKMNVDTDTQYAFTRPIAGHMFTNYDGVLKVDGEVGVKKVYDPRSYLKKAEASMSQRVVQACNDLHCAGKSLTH
GDH-TPI counter-1 = GDH-TPI coupling enzyme inhibitors, primary screen, artefact control for M. tuberculosis FBA inhibitor project, biochemical, absorbance, full deck; GDH-TPI coupled enzyme counterscreen, NADH absorbance; inhibition, % at 4.8 µM; hit rate 1.2% among 360,000; in the data active = inhibition above about 30%;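 note: 0% = DMSO wells and 100% = wells lacking the enzyme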
PrPC surface inh = inhibitors of human cell surface prion protein PrPC, primary screen, cell-based, TR-FRET. Major prion protein (Homo sapiens), P04156. TR-FRET read-out. inhibition, % at 13.8 µM. hit rate 0.43% among 370,000; in the data active = inhibition above about 24%; note: 0% = median of the test wells and 100% = reference compound wells
Mtb FBA confirm = M. tuberculosis aldolase blockers, biochemical, fluorescence, strain H37Rv, confirmation | shares compounds with FBA Mtb inh | purified M. tuberculosis FBA, fluorescence read-out | inhibition, % at 1 µM | hit rate 78% among 5,600 | AID 651616, 2012;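 note: 0% = vehicle wells and 100% = reference inhibitor wells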
GDH-TPI counter-2 = GDH-TPI coupling enzyme inhibitors, artefact control for M. tuberculosis FBA inhibitor project, biochemical, fluorescence, high throughput | shares compounds with FBA Mtb inh | GDH-TPI coupled enzyme counterscreen | inhibition, % at 1 µM | hit rate 81% among 5,600 | AID 652141, 2013; in the data active = inhibition above about 10%
* hit, by the source's call; / = not tested or not shown; + = active, no number. Cut-off read from the data, not from the text of the source, unless noted: active = inhibition above about 27%; inactive = the rest.

SMILES	RecA intein inh	BJeLR lethal	FBA Mtb inh	GDH-TPI counter-1	PrPC surface inh	Mtb FBA confirm	GDH-TPI counter-2
COc1ccccc1-c1cncc(NC(C)=O)n1	/	/	2	13	2	/	/
COc1ccc(CNc2nc3nc(C)cc(C)n3n2)cc1OC	-19	4	-2	13	1	/	/
COc1ccc2c(c1)CC/C2=N\NC(=O)c1ccccc1	4	20	0	9	0	/	/
COc1ccc(C2NN=C(c3c[nH]c4ccccc34)C2O)cc1 (stereo unspecified)	-3	-4	-2	-1	5	/	/
CC(=O)Nc1ccc(S(=O)(=O)Nc2nc3ccccc3nc2Nc2ccc3ccccc3c2)cc1	-3	6	11	14	-4	/	/
O=C(CCc1ccccc1)N[C@H]1[C@H](OC(=O)c2cnccn2)CCC[C@@]12C(=O)N(Cc1ccccc1)c1ccccc12	/	/	/	/	8	/	/
Cc1cccn2c(=O)c(C=NCCO)c(NCc3ccco3)nc12	-1	-3	39*	25	4	+	+
O=C(O)c1cn(-c2ccc(F)cc2)c2cc(N3CCNCC3)c(F)cc2c1=O	/	/	33*	9	-3	170*	136*
CCOc1ccc2oc(C(=O)OC(C(=O)NC(N)=O)C(C)C)c(C)c2c1 (stereo unspecified)	-2	2	40*	12	5	+	+
COc1ccc2sc(-c3ccc(N(C)C)cc3)c(C#Cc3cncn3C)c2c1	/	/	108*	11	-5	127*	102*
COCCn1nnnc1CN(Cc1cc2cc(OC)c(OC)cc2[nH]c1=O)C1CCCC1	-33	8	39*	4	-9	73*	70*
Cc1cc(C)cc(N(CC(=O)NC2CCCC2)C(=O)C2(C)CC(=O)N=C3C=CC=CN32)c1 (stereo unspecified)	-3	-7	36*	12	-6	+	161*
O=C(NCC1CCN(C(=O)C(=O)c2cc3ccccc3o2)CC1)c1ccc2c(c1)OCCCO2	/	/	/	/	-15	/	/
CC1(C)Oc2ccc3ccc(=O)oc3c2/C(=C/NNC(N)=S)C1=O	-2	2	28*	14	-1	+	197*
O=c1[nH]c2cc3c(cc2cc1C(c1nnnn1Cc1ccccc1)N1CCN2CCCC2C1)OCCO3 (stereo unspecified)	-3	4	35*	23	-1	+	134*
C=CCN1[C@H](C)COc2cc(N3CCSCC3)ccc2S1(=O)=O	/	/	/	/	5	/	/
CC(=O)C1=C(O)C(=Cc2ccccc2)OC1=O	/	/	11	26	5	/	/
COCCn1cc(C(=O)NCCCOC(C)C)c2c3ccccc3n(C)c2c1=O	-1	4	30*	3	4	128*	112*
CCN(CC)CCNC(=O)c1cc(-c2ccco2)nc2ccccc12	-7	-2	82*	5	-3	152*	129*
COc1ccc(-c2c(-c3ccccc3)n(C)c3ccccc23)cc1	/	/	41*	7	2	6	-1
N#Cc1cccc(NC(=O)OCCN2C(=O)CCC23CCC(c2ccccc2)CC3)c1 (stereo unspecified)	/	/	/	/	-9	/	/
CCC1(c2ccc(F)cc2)NC(=O)N(CC(=O)N2CC(=O)Nc3ccccc32)C1=O (stereo unspecified)	0	2	29*	6	-8	163*	116*
Cc1c(OC(C)C(=O)NCc2ccccn2)ccc2c3c(c(=O)oc12)CCCC3 (stereo unspecified)	2	-3	68*	3	3	3	1
O=S(=O)(Nc1ccc(-c2cn3cccnc3n2)cc1)c1ccccc1	2	0	64*	16	1	10	-7
O=C(NCc1cccnc1)c1ccc(-c2ccc(Cl)cc2)o1	2	6	29*	2	9	113*	103*
SMILES	RecA intein inh	BJeLR lethal	FBA Mtb inh	GDH-TPI counter-1	PrPC surface inh	Mtb FBA confirm	GDH-TPI counter-2
c1ccc(-c2noc(-c3cccc4ccccc34)n2)nc1	-1	-3	46*	-4	-5	+	+
C=CCc1cccc(C=Nc2cccn3cc(-c4ccccc4)nc23)c1O	-21	3	39*	9	6	+	176*
CC(C)Cn1cc(C(=O)NCCCN2CCCC2=O)c2c3ccccc3n(C)c2c1=O	7	20	33*	15	4	-5	-1
O=C(c1cc(Cl)cc(Cl)c1)N1CC[C@H]2[C@H](CCCN2Cc2ccc(F)cc2)C1	/	/	/	/	2	/	/
Cc1ccc(C2=NOC3(CC(=O)N(c4ccccc4)C3=O)C2)cc1 (stereo unspecified)	-1	-6	1	10	5	/	/
CCCOc1ccc(-c2nc3c(c(=O)[nH]c(=O)n3Cc3ccccc3)n2CCO)cc1OCC	-8	-4	38*	-1	-5	0	-4
Cc1cc(C)c2c(N)c(C(=O)Nc3ccccc3Br)sc2n1	-15	-3	42*	11	8	152*	117*
COc1ccc(-n2c(C)c(C(C)=O)c(C(C)=O)c2C)cc1	0	6	2	6	4	/	/
COc1ccc(C(C)c2cn(C)c3ccccc23)cc1 (stereo unspecified)	/	/	/	/	-2	/	/
O=C(COCc1ccccc1)N1CC[C@H]2[C@H](CCCN2Cc2cc(F)cc(F)c2)C1	/	/	/	/	0	/	/
CCCCCn1cc(CCC(=O)Nc2ccc(Oc3cccnc3)cc2)c2ccccc21	/	/	/	/	20	/	/
O=Cc1ccc(N2N=C(c3ccccc3)CC2c2ccccc2)cc1 (stereo unspecified)	-171	-2	86*	7	-6	136*	89*
CCOc1ccccc1CNC(=O)c1ccc2c(c1)N(CC)CCS2	-8	-1	74*	14	14	26	21*
O=C(Nc1ccc(NC(=O)c2ccccc2Cl)c(Cl)c1)c1ccccn1	/	/	/	/	-4	/	/
C=CCn1c(-c2ccc(OC)cc2)csc1=Nc1c(C)n(C)n(-c2ccccc2)c1=O	4	3	-1	-2	-3	/	/
O=C(Nc1ccccc1SCC1CSc2nc3ccccc3c(=O)n21)c1cccc(Cl)c1 (stereo unspecified)	-1	16	59*	-1	-10	85*	79*
O=S(=O)(c1ccccc1)N1CCCc2nc(-c3ccc(F)cc3)ccc21	/	/	/	/	8	/	/
O=C(O)c1cc(Cl)c2ccccc2c1O	2	1	40*	2	8	50*	44*
